Results on 61 compounds are retold here after PubChem BioAssay AID1950 (The Scripps Research Institute Molecular Screening Center, 2009).

Hit rate of the full screen: of about 300,000 compounds, about 1,000 (0.33%) were called active. What follows is part of a selection rich in actives, with near analogues and random picks from the rest. Values without a mark were called inactive. No stated cut-off is given here; in the data, active means inhibition above about 28%; inactive means the rest.

The test system of this test is EBNA-1 (Epstein-Barr virus nuclear antigen 1), Human herpesvirus 4. As to the kind of experiment: EBNA-1 DNA-binding inhibitors, primary screen, biochemical, fluorescence polarization (AID 1950). Conditions: at 14.8 µM, active compounds read high. For orientation: Polarisation of emitted light reports the rotation of a fluorescent probe.
As for `COc1ccc(CCNC(=O)C2CCCN2C(=O)Nc2ccccc2)cc1OC` (stereo unspecified), the inhibition is 2.79%.

As for `CCOc1ccc(-c2cn(S(=O)(=O)c3cccc4nsnc34)nc2N)cc1`, the inhibition is 3.63%.

`CC(=O)Nc1ccc(S(=O)(=O)NCC(=O)OCc2cc(=O)oc3ccc4ccccc4c23)cc1`: the inhibition is 35.2% (active).

Turning to `O=C(Cn1c(NCCO)nc2ccccc21)c1ccc(Cl)cc1Cl`, the inhibition is -13.3%.

For the compound `CC(=O)NNC(=O)c1csc(Cc2c(Cl)sc3ccc(Cl)cc23)n1`, the inhibition was -5.11%.

As for `CCCn1c(N)c(C(=O)CSc2nc3ccccc3c(=O)n2-c2ccc(OC)cc2)c(=O)[nH]c1=O`, the inhibition was 5.25%.

For the compound `CC(=O)c1ccc(NC(=O)C2CC(=O)Nc3nc4ccccc4n32)cc1` (stereo unspecified), the inhibition is -7.52%.

`CC(=O)C1=C(O)C(=O)N(c2ccc(Br)cc2)C1c1ccc([N+](=O)[O-])cc1` (stereo unspecified): the inhibition is -5.58%.

As to `O=C(Nc1cccc(NC(=O)c2ccc(Br)cc2)c1)c1ccccc1`, the inhibition is 28.3% (active).

Regarding `COc1ccc(/C=C2\SC(=S)N(CCCC(=O)NC3CCCC3)C2=O)cc1OC`, the inhibition was -4.95%.

Regarding `CCc1nccn1S(=O)(=O)c1cccc([N+](=O)[O-])c1`, the inhibition is 31.4% (active).

Regarding `Cc1ccccc1CCN(CC(=O)NC1CCCCC1)C(=O)c1csnn1`, the inhibition was 3.08%.

With `COc1cccc(-n2c(SCC(=O)c3c[nH]c4ccccc34)nc3ccccc3c2=O)c1`, the inhibition is 46.8% (active).

As for `COc1ccc(C(C[N+](=O)[O-])n2nc(C)cc2C)cc1` (stereo unspecified), the inhibition was 11%.

As to `O=C(COC(=O)c1ncc(Cl)c(Cl)c1Cl)NCc1cccs1`, the inhibition is 4.36%.

Consider `COc1cc(NS(=O)(=O)c2ccc(N=Cc3c(C)[nH]n(-c4ccccc4)c3=O)cc2)nc(OC)n1`, for which the inhibition was 14.1%.

In the case of `CC(=O)N(C)c1ccc(NC(=O)C(F)(F)F)cc1`, the inhibition was -11.5%.

`COc1ccc(-c2cc(=O)oc3cc(OCC(=O)N(C)C4CCS(=O)(=O)C4)ccc23)cc1` (stereo unspecified): the inhibition is -3.28%.

With `CN(C)[C@@H]1C(=O)C(C(N)=O)=C(O)[C@@]2(O)C(=O)C3=C(O)c4c(O)ccc(Cl)c4[C@@H](O)[C@H]3C[C@@H]12`, the inhibition was 14.1%.

As for `CCC(=O)Nc1ccc(S(=O)(=O)NCC2CCCO2)cc1` (stereo unspecified), the inhibition was 4.88%.

As to `Cc1ccc(NC(=O)CN(C)C(=O)Cn2nnc(-c3ccccc3)n2)cc1`, the inhibition is -4.13%.

As to `CCCCNC(=O)c1onc(CSc2cccc(OC)c2)c1C(=O)O`, the inhibition was 8.58%.

In the case of `CN1CCN(CC(=O)C23CC4CC(CC(C4)C2)C3)CC1`, the inhibition was -0.65%.

Consider `C=CCOC(=O)C1=C[C@H](c2ccc(Br)cc2)C[C@H](OCCCCO)O1`, for which the inhibition is 8.07%.

Consider `O=C(Nc1cccc(NC(=O)c2cccc(F)c2)c1)c1ccccc1`, for which the inhibition is -2.13%.

Consider `CCc1ccccc1NC(=O)c1ccc2snnc2c1`, for which the inhibition is -10.4%.

In the case of `COC(=O)C1=C(C)N(C(C)c2ccccc2)C(=O)/C1=C\c1ccco1` (stereo unspecified), the inhibition was 9.16%.

As for `Cc1ccc(-c2nc(SCC(=O)Nc3ccccc3OC(F)F)c3c(C)c(C(=O)O)sc3n2)cc1`, the inhibition was 29.7% (active).

With `Cc1ccc(CNC(=O)c2cccnc2Cl)cc1`, the inhibition is -0.4%.

With `COc1ccc(NC2CCCN(C(=O)c3ccncc3)C2)cc1` (stereo unspecified), the inhibition is 5.52%.

For the compound `CCOc1[nH]n(-c2ccc(Cl)cc2)c(=O)c1C=Nc1ccc(O)cc1`, the inhibition was 36.6% (active).

Take `COc1ccc(CCNC(=S)N2CCN(S(=O)(=O)c3ccc(F)cc3)CC2)cc1`: the inhibition was 34.3% (active).

Take `N#Cc1c(NC(=O)CCCl)sc2c1CCCCC2`: the inhibition is -14.9%.

On to `O=C(Nc1ccccc1)OCc1cn(-c2ccc(Cl)cc2)nn1`, for which the inhibition is 6.14%.

With `CCNS(=O)(=O)c1ccc(CCC(=O)N2CCN(c3cc(Cl)ccc3C)CC2)cc1`, the inhibition is -2.62%.

Take `O=c1o[nH]c(-c2ccccc2)c1N=Nc1c(F)cccc1Cl`: the inhibition was -1.23%.

With `Cc1ccc2c(C)c(C(=O)N(C)Cc3ccncn3)oc2c1C`, the inhibition was 3.76%.

With `COc1cccc(CNS(=O)(=O)c2csc(C(N)=O)c2)c1`, the inhibition was -4.82%.

In the case of `Cc1ccc(S(=O)(=O)N(CC(O)CN2C(=O)NC(C)(C)C2=O)c2cccc([N+](=O)[O-])c2)cc1` (stereo unspecified), the inhibition is -8.62%.

Regarding `CCOc1ccc(N=C2NC(=O)S/C2=C\c2ccc(O)cc2)cc1`, the inhibition was 22%.

With `COc1ccc(C(C(=O)NCc2ccccc2)N(Cc2cccs2)C(=O)c2cnccn2)cc1` (stereo unspecified), the inhibition was 4.32%.

As to `COc1ccc(CCNC(=S)N2CCN(S(=O)(=O)c3ccc(Cl)cc3)CC2)cc1`, the inhibition is 7.36%.

For `CC(Sc1nc2c([nH]c3ccccc32)c(=O)n1C)c1ccccc1` (stereo unspecified), the inhibition is 13.4%.

For `COc1ccc(C(=O)Nc2ccccc2C(=O)N/N=C/c2ccc(O)c(OC)c2)cc1`, the inhibition is 6.06%.

Regarding `Cc1ccc(C(=O)NNC(=O)c2cc3cc4ccccc4nc3s2)cc1`, the inhibition is 66.7% (active).

For the compound `Cn1c(-c2ccc(F)cc2)cnc1SCC(=O)NCc1ccco1`, the inhibition is 3.48%.

In the case of `O=C(N/C(=C/c1ccc(Cl)cc1)C(=O)N1CCCCC1)c1ccco1`, the inhibition was 7.31%.

Regarding `CC(C)NC(=O)NC(=O)COC(=O)c1ccc(NC(=O)CC#N)cc1`, the inhibition is 8.39%.

Take `COc1ccc(S(=O)(=O)N2CCCCCC2)cc1C(=O)OCC(=O)Nc1cc(C)on1`: the inhibition is -10.6%.

For the compound `CCN(CC)Cc1csc2ccc(Br)cc12`, the inhibition is 5.3%.

Regarding `Cc1ccc(O)c(/C=N/NC(=O)COc2ccc3c(C)cc(=O)oc3c2)c1`, the inhibition is 27.9% (active).

As for `CC(C)C[C@H]1CN=C(Nc2ccccc2)N1CC1CCCCC1`, the inhibition is 0.22%.

With `Cc1cc(=O)oc2cc(OCC(=O)Nc3nnc(C4CC4)s3)ccc12`, the inhibition is 7.9%.

As to `C=CCNC(=S)/N=c1/ccccn1Cc1ccccc1`, the inhibition was 3.92%.

In the case of `Cc1ccc2c(c1)C(O)(CC(=O)c1cccc(-n3cccc3)c1)C(=O)N2` (stereo unspecified), the inhibition was 2.62%.

With `CCc1c(C)nc2ncnn2c1N1CCC(C(=O)NCc2ccc3c(c2)OCO3)CC1`, the inhibition was 7.74%.

For `CCCCCCCCCCCCC(NC(C)=O)(C(=O)OCC)C(=O)OCC`, the inhibition is -7.56%.

Regarding `CCOC(=O)CSc1nnc(NC(=O)C2CC(=O)N(c3ccc(F)cc3)C2)s1` (stereo unspecified), the inhibition is 6.41%.

As to `CCOc1cc(C2C(C(=O)c3ccco3)=C(O)C(=O)N2Cc2ccccc2)ccc1O` (stereo unspecified), the inhibition was 1.15%.

Regarding `COc1ccc(-c2nonc2NC(=O)c2oc3ccc(F)cc3c2C)cc1OC`, the inhibition is 34.8% (active).

For the compound `Nc1cc(N)nc(SCc2cccc(F)c2)n1`, the inhibition was -19.7%.

A word on the inhibition: it is the change of the read-out against control, counted positive when it falls.
